Test results: PMC4552634, “A New Set of Chemical Starting Points with Plasmodium falciparum Transmission-Blocking Potential for Antimalarial Drug Discovery” (PLoS ONE, 2015)
The campaign covered roughly 13,000 compounds. About 3,200 (25%) showed an effect of 50% or more. This is one part of the list.

Tested on: P. falciparum stage V gametocytes
Parameters: BacTiter-Glo ATP luminescence viability of purified stage V gametocytes in 384-well plates, per cent inhibition versus DMSO
Details: 48 h, 5 µM; inhibitor

Compound | % Inhibition [%]
Cc1nc(N)nc(N)c1CCCOc1ccc(Br)cc1 [TCMDC-138068] | -19.95
COc1cccc(C(O)CNc2ccnc(Nc3ccc(Cl)cc3)n2)c1 (stereo not drawn) [TCMDC-136575] | 5.772
CCNc1cc(C)nc(Nc2ccc(NC(=O)c3c(F)cccc3Cl)cc2)n1 [TCMDC-124984] | 3.1
CC1CN(Cc2ccc(-c3cccc(-c4nc5ccc(F)cc5[nH]4)c3)cc2)CC(C)O1 (stereo not drawn) [TCMDC-133813] | -17.46
COc1ccc(CCNc2nc(NCCc3cnc[nH]3)nc(NCc3cccc4ccccc34)n2)cc1OC [TCMDC-139244] | 77.02
COc1ccc(C)cc1NC(=O)CSc1nc2cccnc2n1C1CCCCC1 [TCMDC-123649] | 3.671
O=c1[nH]c(NCCCCCN2CCC(c3c[nH]c4ccccc34)CC2)ncc1Cc1ccc(Cl)c(Cl)c1 [TCMDC-139189] | 16.9
CC(C)[C@H](NC(=O)NC1CCC(CCN2C3CCC2CC(OC(=O)C(CO)c2ccccc2)C3)CC1)C(O)(c1ccccc1)c1ccccc1 (stereo partly drawn) [TCMDC-136457] | -19.47
O=C(NC1CC1)c1ccc(N2CCCC(COc3ccccc3F)C2)nc1 (stereo not drawn) [TCMDC-134034] | 24.35
COc1cc(C(=O)NCCCN2CCN(c3cc(Cl)ccc3OC)CC2)ccc1-c1nc2cc(Cl)c(Cl)cc2[nH]1 [TCMDC-140079] | 4.425
O=[N+]([O-])c1ccc(-n2nc(-c3cccnc3)n(Cc3ccco3)c2=S)c(Cl)c1 [TCMDC-135132] | 83.46
COc1cccc(C(=O)NCc2cccs2)c1Oc1ccccc1 [TCMDC-141236] | 3.513
CC(C)CNCc1cccc(-c2cccc(CN(CCCN3CCN(C)CC3)C(=O)NC3CCCCC3)c2)c1 [TCMDC-140633] | 106.9
Cc1cccc2[nH]c(-c3cccc(-c4ccc(NC(=O)C(C)CN5CCOCC5)cc4)c3)nc12 (stereo not drawn) [TCMDC-137138] | 85.59
CCOC(=O)c1ccc(NC(=O)Nc2cccc(-c3cccc(-c4nc5ccc(F)cc5[nH]4)c3)c2)cc1 [TCMDC-133268] | -1.066
CCOc1cc(Cc2cnc(N)nc2N)cc(OCC)c1-n1cccc1 [TCMDC-137295] | 0.7486
CC(C)c1ccc(-c2noc(SCC(=O)N3CCCCC3C)n2)cc1 (stereo not drawn) [TCMDC-124745] | -11.89
COc1cc(NC(=O)N2CCc3cc(OC)c(OCCN4CCCCC4)cc32)cc(C(F)(F)F)c1 [TCMDC-140782] | 9.489
CCC(C)c1ccc(NC(=O)Nc2ccc(Cn3ncc(N4CCCNCC4)c(Cl)c3=O)cc2)cc1 (stereo not drawn) [TCMDC-133313] | -21.93
C[C@@H](C(=O)N1CCOCC1)N1CC[C@H](NS(=O)(=O)c2ccc3ccnc(N)c3c2)C1=O [TCMDC-136755] | 0.9724
CC1CN(c2cnn(C/C=C/c3ccc(NC(=O)c4ccc([N+](=O)[O-])cc4)cc3)c(=O)c2Cl)CC(C)N1 (stereo not drawn) [TCMDC-132467] | 91.62
COc1ccc2nc(C)cc(NN=Cc3ccncc3)c2c1 [TCMDC-142017] | 88.79

Compound | % Inhibition [%]
N#Cc1ccc(-c2ccc(C(=O)NCCCCN3CCC(c4cn(CCCO)c5ccccc45)CC3)cc2)cc1 [TCMDC-138837] | -51.57
Cc1cc(CNCC2CCC(CNCCCc3ccccc3)CC2)ccc1O (stereo not drawn) [TCMDC-140409] | 40.71
CN(C)c1ccc(NC2=NC(C)(C)N=C(N)N2)cc1 [TCMDC-124346] | 7.678
Cc1c(-c2cccc(C(C)(C)NCCCN3CCCCC3)c2)cnc(N)c1C [TCMDC-138284] | 76.27
CCOc1cc(C(=O)NCCc2ccc(Cl)c(Cl)c2)ccc1-c1nc2ccc(Cl)cc2[nH]1 [TCMDC-140905] | -12.3
COc1ccc2nc(C)cc(Nc3ccc(Cl)c(Cl)c3)c2c1 [TCMDC-124166] | 19.57
CCN(CC)CCCNc1ncc2c(-c3ccc(NC(=O)Nc4cc(C(F)(F)F)ccc4F)cc3)nn(C)c2n1 [TCMDC-141583] | 96.86
Cc1ccccc1NC(=O)C1CSCN1C(=O)OCc1ccccc1 (stereo not drawn) [TCMDC-125742] | -21.88
Cc1cccc2[nH]c(-c3cccc(-c4cccc(NC(=O)c5cn(C)c(=O)n5C)c4)c3)nc12 [TCMDC-137137] | -10.73
CCCc1ccc(-c2csc(NC(=O)c3ccc([N+](=O)[O-])o3)n2)cc1 [TCMDC-125314] | 1.071
O=C(/C=C/c1ccc(Cl)c(Cl)c1)N1CCC(CN2CCC(c3c[nH]c4cnccc34)CC2)CC1 [TCMDC-140135] | 46.53
COCCN1CCC(CNCC(C)(C)c2nc(-c3ccc(Cl)c(O)c3)c(-c3ccncc3)[nH]2)CC1 [TCMDC-140898] | -79.12
CCCCCn1c(Sc2ccc(C#N)c([N+](=O)[O-])c2)nnc1-c1cccs1 [TCMDC-135585] | 31.33
Cc1cc(NCCC(=O)NCc2cccc(F)c2)nc(NCCc2ccc(F)cc2)n1 [TCMDC-134781] | 71.46
NC(=O)Nc1ccc2cn[nH]c2c1 [TCMDC-131601] | 13.14
Cc1cc(N2CCOCC2)nc(Nc2ccc(NC(=O)Nc3ccc(F)cc3)cc2)n1 [TCMDC-124956] | -1.746
O=C(Nc1ccc2ccccc2c1)N1CCC(NCc2cccc([N+](=O)[O-])c2)CC1 [TCMDC-141278] | 22.21
COc1ccc2c(OC)c(CNCCCCCCNCc3ccc4cc(OC)ccc4c3OC)ccc2c1 [TCMDC-137953] | 105.9
O=C(Cc1cccc2ccccc12)N1CCc2cc3nccc(N4CCN5CCC[C@H]5C4)c3cc21 [TCMDC-140040] | -3.161
O=C(Nc1cccc(Cl)c1Cl)Nc1ccnc2ccccc12 [TCMDC-139462] | 3.661
Cc1cc(Nc2ccnc(-c3ccc(Cl)cc3)n2)ccn1 [TCMDC-141398] | -5.017
COc1ccc(-c2cc(NCc3ccc(-n4ccnc4)cc3)nc(Nc3ccccc3)n2)cc1 [TCMDC-133466] | 0.1166

Compound | % Inhibition [%]
NCCNc1ccnc2cc(Cl)ccc12 [TCMDC-125850] | 23.17
CC(C)(C)Nc1cc(C(=O)N[C@@H](Cc2ccccc2)[C@H](O)CNC2CCOCC2)cc(N2CCCCS2(=O)=O)c1 [TCMDC-135686] | 8.531
C=CCNc1cc(-c2ccccn2)nc(-c2ccccn2)n1 [TCMDC-123787] | 23.88
Cc1cc2nc(-c3ccc(C(=O)NC4CCN(Cc5ccccc5)CC4)s3)[nH]c2cc1C [TCMDC-140513] | 1.433
Cc1cccc2nc(-c3ccc(-c4ccc(CNCCNC(=O)c5ccnn5C)cc4)s3)[nH]c12.O=C(O)C(F)(F)F [TCMDC-133009] | 4.683
O=C(NC1CC1)c1ccc(N2CCN(Cc3ccc(Cl)cc3)CC2)nc1 [TCMDC-134579] | -1.025
O=S(=O)(c1ccc(OCc2ccc(Cl)cc2)cc1)c1cc2c(c(-c3ccc(F)cc3)c1)CCN(CC1CC1)CC2 [TCMDC-135736] | 93.21
CC(C)NC(=O)Cn1cc(C2CCN(CC3CCN(C(=O)/C=C/c4ccc(Cl)c(Cl)c4)CC3)CC2)c2ccccc21 [TCMDC-134172] | -9.49
CC(C)CCn1c(Sc2ccc(C#N)c([N+](=O)[O-])c2)nnc1-c1cccc(Cl)c1 [TCMDC-135591] | 23.85
CCC(CSC1CCCCC1)N(C)CCN(C)C(CC)CSC1CCCCC1 (stereo not drawn) [TCMDC-131456] | 101.8
C=C[C@]1(C)C[C@@H](OC(=O)c2n[nH]c3ccccc3c2=O)[C@]2(C)[C@H](C)CC[C@]3(CCC(=O)[C@H]32)[C@@H](C)[C@@H]1O [TCMDC-141325] | 0.6377
Cc1c(O)cccc1Nc1ccnc2ccc(C(F)(F)F)cc12 [TCMDC-138246] | -8.539
Cc1cccc2nc(-c3cccc(-c4ccc(NC(=O)NC5CC5c5ccccc5)cc4)c3)[nH]c12 (stereo not drawn) [TCMDC-133252] | -20.42
CN1CCC(C(=O)Nc2cccc(-c3cccc(-c4nc5ccc(F)cc5[nH]4)c3)c2)CC1 [TCMDC-132181] | 91.35
COc1ccc2nc(C)cc(Nc3ccc(Oc4ccc(Cl)c5ccccc45)c(Cl)c3)c2c1 [TCMDC-123856] | 5.816
CCC1CCCCN1S(=O)(=O)c1ccc(OC)c(N2CCN(C(=O)C(Cl)(Cl)Cl)CC2)c1 (stereo not drawn) [TCMDC-139255] | 3.13
Cc1cc(NC2CCN(CC3CCCCC3)C2)nc(Nc2ccc(Br)cc2)n1 (stereo not drawn) [TCMDC-137022] | 32.36
CCOc1ccc(C(C)NC(=O)c2cc(Cl)ccc2OC)cc1OCC (stereo not drawn) [TCMDC-125016] | 67.36
Cc1cc(NC(=O)Nc2ccc3ccn(C)c3c2)c2ccccc2n1 [TCMDC-140057] | 10.89
COc1cc2c(cc1CCNCCCCNCCc1cc3c(cc1OC)CCCC3)CCCC2 [TCMDC-137319] | 108.4
CCC(=O)c1ccc(-c2ccc(=O)n(CC(=O)N(CCN(CC)CC)Cc3ccc(-c4ccc(C(F)(F)F)cc4)cc3)n2)cc1 [TCMDC-141574] | 82.08
O=C(Nc1cccnc1)c1cc(-c2cc(Cl)ccc2O)n[nH]1 [TCMDC-125322] | -15.69
